# Records with an inconclusive call do not appear. Where a call stands in place of a potency, no number is given. The source made the active and inactive calls. The call rests on the fitted dose curve; in most records, active means well fitted curve in the direction sought with a large enough effect; inconclusive means small, poorly fitted or top-dose-only effect, or another doubt; inactive means no such curve, though single readings can be large or run the other way.
# Tested on: NanoLuc luciferase (engineered Oplophorus gracilirostris luciferase)
# Assay: Confirmatory Nanoluciferase (NLuc) qHTS assay for identification of artifact compounds.
# Conditions: secreted NLuc in S16 cell medium, luminescence, 5 min; series mostly up to 39 µM
# Description: PI: Alexander Tropsha Ph.D. UNC Eshelman School of Pharmacy University of North Carolina, Chapel Hill, North Carolina Hits from high-throughput screening (HTS) of chemical libraries are often false positives due to their interference with the assay detection technology. In response to this problem, we generated the largest publicly available library of chemical liabilities and developed a free webtool to predict HTS artifacts, both of which are described herein. More specifically, we generated, curated, and integrated HTS datasets for thiol reactivity, redox activity, and luciferase (firefly and nano) activity. Using these curated datasets, we developed and validated several Quantitative Structure-Interference Relationship (QSIR) models to predict nuisance behavior. […] These models were employed for virtual profiling of the National Center for Advancing Translational Science's (NCATS) in-house library, and 256 compounds for each assay were selected for the experimental validation of nuisance behavior. The BA for these external predictions ranged from 58 to 78% for compounds within the applicability domains of the models. […] The models developed in this study, along with aggregation models previously developed by our group (SCAM Detective) were implemented in "Liability Predictor," an online tool which may be used as part of chemical library design or for triaging HTS hits. Both the models and the curated datasets are publicly available at https://liability.mml.unc.edu/.
# PROTOCOL TABLE SEQUENCE No. (e.g., 1, 2, 3, etc.); PARAMETER (e.g., Cells, Incubation, Reagent, etc.); VALUE; DESCRIPTION. 1; Reagent; 2 uL; Nanoluciferase media. 2; Compounds and control; 16 nL; Kalypsis pin tool (Wako USA) equipped with a 1536-well pin head. 3; Incubation; 15 min. 4; Reagent; 2 uL; Luciferase enzyme. 5; Incubation; 5 min. 6; Detection; Luminescence, ViewLux microplate reader. NOTES (numbers refer to Sequence numbers above) 1. Medium was collected from the culture flasks of NLuc-expressing S16 cells (80% confluent) prior to cell plating, filtered through a 0.22um filter, and frozen at -20C prior to use. Media was diluted (1:55) and 2 uL was dispensed into all wells of a 1536-well assay plate (solid-bottom white plate; Greiner Bio One, Monroe, NC). 2. A Wako Pin-tool (Wako Automation, Richmond, VA) was used to transfer 16 nL of compounds (consisting of 7-plates in qHTS format, final concentration range 18.3 nM to 114 uM) or control Cilnidipine (final concentration range 623 nM to 80 uM). 3. 15 min. incubation at room temperature protected from light. 4. 2 uL of NLuc substrate (1:100 in Nano-Glo luciferase buffer; Nano-Glo luminescence assay, Promega, Madison, WI) was dispensed for a final assay volume of 4 uL. 5. Plates were centrifuged (121xg, 15 seconds) and incubated for 5 minutes. 6. Samples were read for luminescence on a ViewLux CCD imager (PerkinElmer). Data were normalized to no-enzyme (0% activity) and no-inhibitor (DMSO; 100%) controls and the resulting percent inhibition data were fitted to a 4-parameter Hill equation using NCATS in-house software.
# Potency means the concentration at half of the fitted maximal effect.
row,Structure (SMILES),Potency
1,CC1=C[C@H]2[C@]3(O)C(C=C(CO)C[C@]2(O)C1=O)[C@@H]1C(C)(C)[C@]1(O)[C@H](O)[C@H]3C (some centres undefined),inactive
2,CC(=O)O[C@H]1[C@H]2[C@@H](OC(=O)Cc3ccccc3)[C@@H](C)C[C@]2(OC(C)=O)C(=O)/C(C)=C/[C@@H]2[C@H](CC[C@@]13CO3)C2(C)C,inactive
3,C[C@@H]1C[C@@H]2[C@H]([C@H]3C=C(COC(=O)c4ccccc4)[C@@H](O)[C@]4(O)[C@@H](O)C(OC(=O)c5ccccc5)=C[C@@]14C3=O)C2(C)C,inactive
4,CC(=O)O[C@H]1C2[C@@H](OC(=O)Cc3ccccc3)[C@@H](C)C[C@]2(OC(C)=O)C(=O)/C(C)=C/[C@@H]2[C@H](CC[C@@]13CO3)C2(C)C (some centres undefined),inactive
5,COc1cc(=O)n2c(c1C(=O)N(C)Cc1nonc1C)CCN(C(=O)C1C(C)(C)C1(C)C)CC2,inactive
6,O=P1(N(CCCl)CCCl)NC(OO)CCO1 (centres undefined),inactive
7,C[C@H]1CC[C@@H]2[C@@H](C)[C@H]3C(CC4C5CC=C6CC(O[C@@H]7O[C@H](CO)C(O[C@@H]8O[C@@H](C)[C@H](O)[C@@H](O)[C@H]8O)[C@H](O)[C@H]7O[C@@H]7O[C@@H](C)[C@H](O)[C@@H](O)[C@H]7O)CC[C@]6(C)C5CC[C@@]43C)N2C1 (some centres undefined),inactive
8,COc1cccc2c1C(=O)c1c(O)c3c(c(O)c1C2=O)CC(O)(C(C)=O)CC3OC1CC(NCc2ccc(CNC3CC(OC4CC(O)(C(C)=O)Cc5c(O)c6c(c(O)c54)C(=O)c4c(OC)cccc4C6=O)OC(C)C3O)cc2)C(O)C(C)O1 (centres undefined),15.4 µM (active)
9,CC(C)(O)[C@@H]1[C@H]2OC(=O)[C@@H]1[C@]1(O)C[C@H]3O[C@]34C(=O)O[C@H]2[C@]14C,inactive

# From PubChem BioAssay AID1845224 (National Center for Advancing Translational Sciences (NCATS), 2023)
